What all share (assay): NCI-60 one-dose screen, 48 h (100 = growth as untreated, 0 = no growth, -100 = all killed)
Conditions in all cases: 10 µM

In assay [1] the test system is NCI-H23 lung.
Assay [2] relates to NCI-H226 lung.
In assay [3] the test system is NCI-H322M lung.
Assay [4] has as its system HOP-62 NSCLC.
Assay [5] deals with NCI-H460 lung.
The test system of assay [6] is HOP-92 NSCLC.
In assay [7] the test system is NCI-H522 lung.
Assay [8] concerns A549/ATCC NSCLC.
In assay [9] the test system is 786-0 renal.
For assay [10], the system named is COLO 205 colon.

This is part of a sample that, as a whole, favours compounds with a hit. Of some 83,000 tested, about 20% had one in any assay.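 Interpretation: 100, growth as untreated; towards 0, rising growth inhibition; 0, no net growth; 0 to -100, cell death. Compounds scoring below 10 were considered active.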 Values without a mark were called inactive. Activity calls are given as the source filed them.

For `CCN1CCOC1C(C)C` (stereo not given), the growth in assay [1] was 102%; in [2], 109%; in assay [3], 103%; in [4], 99.5%; in assay [5], 107%; in assay [6], 114%. The growth in [7] is 97.1%; in [8], 101%; in [9], 94.2%; in assay [10] it was 110%.

As to `Cn1c([N+](=O)[O-])cnc1/C=C1\Oc2ccc(Br)cc2C1=O`, the growth in assay [1] was -9.69% (active); in assay [2] it was -38.1% (active); in assay [3], -10.5% (active); in [4] it was -23.7% (active); in assay [5], -35% (active); in assay [6], -32% (active). Further, the growth in [7] is -49.4% (active); in assay [8], -24.8% (active); in assay [9], -52.9% (active); in [10], -42.1% (active).

On to `Cc1ccc(-c2cc(-c3cccc(Nc4ccnc5cc(Cl)ccc45)c3)nc3nc(N)[nH]c(=O)c23)cc1`, for which the growth in assay [1] is 100%; in [2] it was 96.6%; in [3] it was 91.3%; in assay [4], 113%; in [5], 110%; in assay [6], 14.6%. Further, the growth in assay [7] is 21%; in assay [8], 102%; in assay [9], 94.9%; in [10], 125%.

In the case of `Cc1nc(N)sc1Sc1nc2ccc(Cl)cc2c(=O)n1-c1ccc(Oc2ccccc2)cc1`, the growth in [1] was 74%; in [2] it was 86.4%; in [3] it was 111%; in [4] it was 116%; in [5] it was 82%; in assay [6], 74.4%. Further, the growth in assay [7] is 85.3%; in [8], 70.2%; in assay [9], 68.5%; in assay [10], 102%.

As to `C=CCNC(=S)NN`, the growth in [1] is 98.2%; in [2], 106%; in [3], 82.4%; in assay [4], 81.2%; in assay [5] it was 99%; in assay [6], 84.6%. Besides, the growth in assay [7] is 91.6%; in assay [8], 69.6%; in assay [9], 98.4%; in assay [10], 107%.

As for `C=CCn1c(C)nc2cc(Nc3nc(Nc4ccc5nc(C)n(CC=C)c5c4)c4ccccc4n3)ccc21`, the growth in [1] is -69.2% (active); in assay [2] it was -47.1% (active); in assay [3], -92.2% (active); in assay [4], -99.5% (active); in assay [5] it was -84.2% (active); in assay [6], -79% (active). Also, the growth in assay [7] was -94.8% (active); in assay [8], -67.1% (active); in [9] it was -70.6% (active); in assay [10], -100% (active).

For the molecule `COc1ccc(-c2nc(-c3nc4ccc(OC)cc4[nH]3)c3ccccn23)cc1`, the growth in assay [1] is 90.5%; in [2] it was 75.1%; in assay [3], 65%; in assay [4], 63%; in assay [5] it was 67.7%; in [6], 13.9%. In addition, the growth was 62.8% in assay [7], 48% in assay [8], 84.4% in assay [9] and 95.1% in assay [10].

For `O=C(Nc1ccc(CN2CCOCC2)cc1)c1ccc(-c2cc(Cl)ccc2Cl)o1`, the growth was 82.7% in [1]; 72.5% in assay [2]; 51.4% in assay [3]; 71.4% in assay [4]; 5.58% (active) in assay [5]; 19.2% in assay [6]. The growth in [7] was 66.7%; in assay [8] it was 57.3%; in assay [9] it was 63%; in assay [10], -82.1% (active).

With `O=[N+]([O-])c1cc2ncccc2c2ncccc12`, the growth was 81.3% in [1]; 96.3% in assay [2]; 80.3% in assay [3]; 137% in assay [4]; 66.9% in [5]; 109% in [6]. For the same molecule, the growth was 15.8% in assay [7], 88.4% in assay [8], 110% in [9] and 95.6% in assay [10].

For `CCC1(C)OC(=O)NC1=O` (stereo not given), the growth in [1] was 96%; in [2], 93.1%; in [3], 105%; in [4], 71.1%; in assay [5], 111%; in assay [6] it was 93.2%. Moreover, the growth is 84.5% in assay [7], 79.2% in [8], 99.6% in assay [9] and 103% in assay [10].

For `CC1=CSC2=NC(c3ccc(Cl)c(Cl)c3)=CC(c3ccc(Cl)cc3)N12` (stereo not given), the growth is 32.3% in [1]; 38.1% in assay [2]; -4.79% (active) in assay [3]; 30.9% in assay [4]; 53.7% in assay [5]; -42.1% (active) in assay [6]. Further, the growth was -20.7% (active) in assay [7], 51.1% in assay [8], 22.3% in [9] and 104% in assay [10].

Take `CCOC(=O)c1cc2c(n1Cc1cccc(OC)c1)-c1oncc1CC2`: the growth in [1] is 48.9%; in assay [2], 50%; in assay [3], -0.987% (active); in assay [4], 37.8%; in assay [5] it was 10%; in assay [6], 30.5%. The growth is 13.7% in [7], 42.6% in [8], 36.5% in assay [9] and 9.01% (active) in [10].

On to `COC(=O)[C@]12CC[C@@H](C)[C@H](C)[C@@H]1C1=CC[C@@H]3[C@@]4(C)C[C@@H](O)[C@H](O)[C@@](C)(CO)[C@@H]4[C@H](O)C[C@@]3(C)[C@]1(C)CC2`, for which the growth in [1] is -50% (active); in assay [2] it was -42.8% (active); in assay [3], -29% (active); in assay [4], -59.5% (active); in assay [5] it was -72.5% (active); in [6] it was -56% (active). Moreover, the growth in [7] was -78.9% (active); in assay [8], -62.3% (active); in assay [9], -65.1% (active); in [10] it was -87.5% (active).

Regarding `CC1(C)CNC(=O)N1`, the growth in [1] is 104%; in assay [2] it was 92.8%; in assay [3], 109%; in assay [4], 92.6%; in assay [5], 106%; in [6] it was 87%. Moreover, the growth was 83.9% in assay [7], 93.3% in assay [8], 94.3% in [9] and 101% in [10].

On to `COc1cc(-c2nc3ccc(C)cc3[nH]2)ccc1OCc1nnc(-c2ccc(CC(C)C)cc2)o1`, for which the growth in assay [1] is 93.2%; in assay [2] it was 86.9%; in [3], 97.2%; in [4], 90.6%; in [5], 90.8%; in assay [6], 79.4%. Besides, the growth was 97.4% in [7], 93.5% in [8], 90% in assay [9] and 103% in assay [10].

On to `COc1cccc2c1C(=O)c1c(O)c3c(c(O)c1C2=O)C[C@@](O)(C(=O)COC(=O)c1ccccc1)C[C@@H]3OC1CC(N)C(O)C(C)O1` (stereo not given in full), for which the growth in assay [1] was -65.6% (active); in assay [2], -71.9% (active); in assay [3], -95.7% (active); in [4], -96.8% (active); in assay [5] it was -80.9% (active); in assay [6], -77.9% (active). Besides, the growth is -85.8% (active) in assay [7], -85.1% (active) in assay [8], -83.9% (active) in [9] and -90.9% (active) in assay [10].

For `O=C(CCc1ccccc1)N1CCN(C(=O)CCc2ccccc2)CC1`, the growth in assay [1] was 101%; in assay [2], 99.3%; in assay [3], 95.2%; in assay [4], 105%; in assay [5], 114%; in assay [6], 84.1%. For the same molecule, the growth in [7] is 98.3%; in assay [8], 99.9%; in [9] it was 94.6%; in [10], 102%.

Consider `C=CCOc1ccc2c(c1)CC[C@@H]1[C@@H]2CC[C@]2(C)C(=O)/C(=N/O)C[C@@H]12`, for which the growth in assay [1] is 60.1%; in assay [2] it was 76.2%; in assay [3] it was 50.9%; in assay [4], 56.7%; in [5], 64%; in [6], -5.15% (active). The growth in assay [7] was 44.5%; in assay [8], 58.5%; in assay [9], 47.3%; in [10], 40.8%.

For `COc1ccc(-c2cc(/C=C3\C(=O)Nc4cc(Cl)ccc43)[nH]n2)cc1OC`, the growth was 92.9% in [1]; 80.8% in assay [2]; 89.8% in assay [3]; 75% in assay [4]; 62.9% in assay [5]; 81.7% in assay [6]. Moreover, the growth in assay [7] was 46%; in [8], 75.7%; in [9], 105%; in assay [10], 79.4%.
